Data on 58 molecules can be found in PubChem BioAssay AID652105 (National Center for Advancing Translational Sciences (NCATS), 2013).

Molecules are shown by their SMILES. Hit rate of the full screen: of about 330,000 compounds, about 4,100 (1.2%) were called active. Not shown: some 2% with an inconclusive outcome. Rule for the calls: active = max response of -50% or lower; inconclusive = between -30% and -50%; inactive = -30% or higher. Shown is part of a subset that was picked to be rich in actives.
% is set by controls: 0 for no effect and ±100 for the full control effect.

Chain of Phosphatidylinositol 5-phosphate 4-kinase type-2 alpha (Homo sapiens) (P48426 whole entry, looked up): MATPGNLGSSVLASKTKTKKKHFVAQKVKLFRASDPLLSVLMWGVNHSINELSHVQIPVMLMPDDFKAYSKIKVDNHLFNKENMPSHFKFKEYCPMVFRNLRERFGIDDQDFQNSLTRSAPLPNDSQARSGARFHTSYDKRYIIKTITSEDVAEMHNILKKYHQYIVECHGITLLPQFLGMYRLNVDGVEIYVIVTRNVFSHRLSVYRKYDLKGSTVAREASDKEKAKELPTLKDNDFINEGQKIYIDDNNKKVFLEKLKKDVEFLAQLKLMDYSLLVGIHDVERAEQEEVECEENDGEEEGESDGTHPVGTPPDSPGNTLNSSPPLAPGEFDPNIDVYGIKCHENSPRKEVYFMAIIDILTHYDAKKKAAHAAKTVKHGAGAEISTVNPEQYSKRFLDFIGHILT

The assay has as its target Phosphatidylinositol 5-phosphate 4-kinase type-2 alpha (Homo sapiens) (UniProt P48426). Description: qHTS for Inhibitors of phosphatidylinositol 5-phosphate 4-kinase (PI5P4K). Note: value at the top dose of about 77 µM. Conditions: PI5P4Kalpha enzyme, ADP-Glo luminescence, 60 min; hits give low values. A digest of the protocol:
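Controls without substrate or without enzyme flank wells where PI5P4Kalpha converts substrate using 5 microM ATP (final). Incubation lasts 60 minutes at room temperature; ADP formed is read by ADP-Glo luminescence.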
(Quantitative high-throughput screening tests each substance at several concentrations.)
`CCOP(=O)(OCC)C(Cc1ccccc1)N=C(c1ccccc1)c1ccccc1` (stereo not drawn): the max response was 10.7% (inactive).

For the molecule `Nc1ncnc2c1ncn2[C@@H]1O[C@H](C(=O)N2CCCN(Cc3ccccc3F)CC2)[C@@H](O)[C@H]1O`, the max response was 1.03% (inactive).

In the case of `CCSc1nc(O)c(C(c2cccc(OC)c2)c2c(O)nc(SCC)[nH]c2=O)c(=O)[nH]1`, the max response is -58.8% (active).

With `Cc1cc(=O)n2[nH]c(-c3cccc(Cl)c3)cc2n1`, the max response was -3.84% (inactive).

`O=C(CSc1nc2ccccc2s1)Nc1ccc(C(=O)O)cc1`: the max response was -69.8% (active).

In the case of `CCc1nc2c(OCc3ccc(C(F)(F)F)cc3)cccn2c1N(C)C(=O)CC(C)C`, the max response was 9.67% (inactive).

Regarding `COc1ccc2[nH]c(=S)cc(C)c2c1`, the max response is -9.52% (inactive).

Turning to `COc1ccc(N(C(=O)c2cccnc2)S(=O)(=O)c2ccc(OC)c(OC)c2)cc1`, the max response is 0.0951% (inactive).

Turning to `CC(=O)N1c2ccc(S(=O)(=O)NCCC(=O)N(C)C3CCCCC3)cc2CC1C` (stereo not drawn), the max response was -54.5% (active).

`COCCNC(=O)C1C(=O)Nc2ccccc2C(=O)N1c1ccc2c(c1)OCCO2` (stereo not drawn): the max response was 7.16% (inactive).

Turning to `CN1CCN(C(=O)c2ccc(NC(=O)c3ccc(Br)o3)cc2)CC1`, the max response is -0.458% (inactive).

On to `CC(=O)c1sc2nc(SCC(=O)N3CCCCC3)[nH]c(=O)c2c1C`, for which the max response was -59.2% (active).

Regarding `COc1cc(/C=N/O)cc(Br)c1OCc1cccc(Cl)c1`, the max response is 39.6% (inactive).

For `Cc1ccsc1C(=O)N/N=C/c1ccc([N+](=O)[O-])cc1`, the max response was -10.5% (inactive).

As to `CC=CCn1c(SCCCc2ccccc2)nc2c1c(=O)[nH]c(=O)n2C`, the max response was -3.45% (inactive).

With `CC(C)c1ccc(Nc2nnc(SCC(=O)c3nnc(-c4ccccc4)o3)s2)cc1`, the max response was -79.1% (active).

Take `CCc1nc2ccc(C(=O)Nc3cc(-c4ccccc4)ccc3OC)cn2c1N(CC)CC(=O)N(C)C`: the max response is 1.18% (inactive).

On to `CCOC(=O)C1=CCC(c2ccc(F)cc2)N(S(=O)(=O)c2ccc(C)cc2)C1` (stereo not drawn), for which the max response was 8.18% (inactive).

As for `Cc1ccc(C(NC(=O)C2CCN(CCOc3ccc(Cl)cc3Cl)CC2)c2ccccn2)cc1` (stereo not drawn), the max response was 5.45% (inactive).

Consider `CCOc1ccc(-n2c(O)c(/C=N/c3ccnn3Cc3ccncc3)c3ccccc3c2=O)cc1`, for which the max response was 1.64% (inactive).

Turning to `O=[N+]([O-])c1ccc(CN2CC(N3CCC(c4ccccc4)CC3)CS2(=O)=O)cc1` (stereo not drawn), the max response was 5.16% (inactive).

As for `COC(=O)c1sc2[nH]c(=S)n(N)c(=O)c2c1C`, the max response is -60.5% (active).

Consider `O=C(CNC(=O)Cc1ccccc1)N=Nc1c(O)[nH]c2ccc(Br)cc12`, for which the max response is -6.57% (inactive).

With `O=C(COC(=O)c1cccs1)NCc1cccs1`, the max response was -2.68% (inactive).

As for `O=C(Cc1cccs1)N(CC1CCCO1)C1(C(=O)NC2CCCCC2)CCCCC1` (stereo not drawn), the max response was -55.8% (active).

`COc1ccc(-c2cc(C(=O)N(C)Cc3ccccc3)c3ccccc3n2)cc1`: the max response is 15.4% (inactive).

`O=C(CSc1nnnn1C1CCCC1)N1CCCCC1`: the max response was 1.79% (inactive).

As to `OC(c1ccccc1)(c1ccccc1)C1CCN(CCCOc2ccccc2)CC1`, the max response was -3.47% (inactive).

Consider `O=C1/C(=C/c2ccc(F)cc2)SC(=S)N1NS(=O)(=O)c1ccccc1`, for which the max response was -65.3% (active).

On to `O=C(N/N=C/c1ccco1)c1csc2c1CCCC2`, for which the max response was -21.6% (inactive).

Take `CN(Cc1ccccc1F)c1cc2c(c3c1ccn3C)C1CCC2O1` (stereo not drawn): the max response was -0.125% (inactive).

As to `N#CCc1c(C#N)c(N)nc(N2CCCC2)c1C#N`, the max response is -5.04% (inactive).

Turning to `CCC(C(=O)NCc1ccccc1)n1c(Cc2cc(F)cc(F)c2)nc2ccccc21` (stereo not drawn), the max response was 0.77% (inactive).

For the molecule `C[C@@H]1CN([C@H](C)CO)C(=O)CCCn2cc(nn2)CO[C@H]1CN(C)S(C)(=O)=O`, the max response is 6.16% (inactive).

Regarding `O=C(N/N=C/c1cc2c(cc1Br)OCO2)C1COc2ccccc2O1` (stereo not drawn), the max response is 0.44% (inactive).

Consider `O=C(c1cccnc1)N(c1cc2sc(=O)oc2c2ccccc12)S(=O)(=O)c1ccccc1`, for which the max response is -69.2% (active).

As for `O=C(COc1ccc(Br)cc1)OCC(=O)c1ccc[nH]1`, the max response was 1.45% (inactive).

On to `Cc1ccc(-c2ccc(CN3C(C)C(=O)N(Cc4cn(CCC5OCCCO5)nn4)CCS3(=O)=O)cc2)cc1` (stereo not drawn), for which the max response is -1.32% (inactive).

As to `CCCCN(C=O)c1c(CC)nc2c(OCCC3CCCCC3)cccn12`, the max response is -11.5% (inactive).

Consider `COc1cc2c(C(=O)O)c(C)n(C)c2c2ccccc12`, for which the max response is -2.64% (inactive).

As for `CCCOc1ccc(F)cc1-c1cc(C(=O)NCc2ccc(F)cc2)[nH]n1`, the max response was 3.63% (inactive).

For the molecule `COc1cc(/C=N/NC(=O)c2ccc(N3CCCC3=O)cc2)ccc1O`, the max response is 0.256% (inactive).

In the case of `O=C(CSc1nc2c(cnn2-c2ccc(F)cc2)c(=O)[nH]1)N1CCCCCC1`, the max response was -3.16% (inactive).

Take `Cc1ccc(NC2(C#N)C(=O)Nc3ccccc32)cc1` (stereo not drawn): the max response was -2.41% (inactive).

On to `CCCCCc1c(Cc2ccccc2)ncn1CCc1ccccc1OC`, for which the max response was -4.89% (inactive).

Turning to `COc1cc(/C=C2\C(=N)N3N=C(CC(=O)N4CCOCC4)SC3=NC2=O)cc(OC)c1OC`, the max response was 1.99% (inactive).

On to `CC(C)N(C(=O)CSc1nnc(NC2CC2)s1)c1ccccc1`, for which the max response is 2.4% (inactive).

With `CC(C)NC(=O)NC(=O)COC(=O)c1ccc(NC(=O)CC#N)cc1`, the max response was -8.69% (inactive).

Take `CC(=O)OC[C@@H]1CN(Cc2ccccc2)C[C@H](n2cnc3c(NCc4ccco4)ncnc32)O1`: the max response is -7.06% (inactive).

For `O=C1CSC(=S)N1/N=C/c1ccc(O)c([N+](=O)[O-])c1`, the max response is -104% (active).

Take `CC1(C(=O)NS(=O)(=O)c2cccs2)CCN1C(=O)Cc1ccc(-c2ccccc2)cc1` (stereo not drawn): the max response was -0.507% (inactive).

For the molecule `COc1ccc([C@H]2CC(=O)C[C@@H](CCn3cc(CC4CCCC4)nn3)O2)cc1`, the max response was 9.59% (inactive).

Regarding `OC(c1ccc(F)cc1)c1ncc(-c2cccc(C(F)(F)F)c2)[nH]1` (stereo not drawn), the max response is 16.6% (inactive).

On to `Cc1ccc(S(=O)(=O)Oc2ccc(/C=N/NC(=O)c3ccncc3)cc2)cc1`, for which the max response was 3.82% (inactive).

`O=C(N/N=C\c1cc(Br)c(Br)o1)C1COc2ccccc2O1` (stereo not drawn): the max response is 1.1% (inactive).

Consider `CC(=O)Nc1ccc(S(=O)(=O)Oc2ccc(/C=N/N=C3/NC(=O)C(CC(=O)O)S3)cc2)cc1` (stereo not drawn), for which the max response is -65% (active).

`CCC(C)Cn1c(O)cc2nn(-c3nc4ccccc4s3)c(=O)c-2c1C` (stereo not drawn): the max response was -79.1% (active).

`CCc1c(C)nc2cc(-c3cccs3)[nH]n2c1=O`: the max response is -0.23% (inactive).
